In the library only some 4.1% were active in any assay of this set; here they are far more common.
TRPM1 prom inh = inhibitors of MITF-driven TRPM1 promoter in melanoma cells | SK-MEL-5 TRPM1 promoter luciferase, 24 h | inhibition, % at 12.5 µM | 330,000 tested, 0.83% active | AID 488899;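 active means mean inhibition across replicates of 60% or more, whatever share of single replicates reaches that level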
EBV LMP1 NFkB = inhibitors of Epstein-Barr LMP1-induced NF-kappaB reporter. LMP1-induced NF-kappaB luciferase reporter cells, luminescence. inhibition, % at 12.5 µM. 350,000 tested, 0.69% active; in the data active means inhibition above about 41%
Peg3 promoter = Peg3 promoter activity inhibition. HeLa PEG-Prom luciferase reporter, luminescence, overnight. inhibition, % at 20 µM. 360,000 tested, 1.7% active. AID 588405;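 active means inhibition of at least 50% at 20 µM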
TWEAK-Fn14 inh = blocks TWEAK-Fn14 interaction in a reporter cell assay. TWEAK-stimulated Fn14 reporter cells, luciferase luminescence, 8 h. inhibition, % at 10 µM. 360,000 tested, 2% active; in the data active means inhibition above about 50%
TROY signal inh = TROY signaling inhibition; Q293 LMP1-TROYcd NF-kB luciferase reporter, 4 h; inhibition, % at 10 µM; 360,000 tested, 0.98% active; AID 1347056;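 active means compounds whose plate-normalised and pattern-corrected inhibition of the luciferase reporter signal at the single screening dose is 50% or more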
Shn3 inh set2 = inhibitors of Schnurri-3 3'UTR reporter in osteoblasts | AID 588674 | Clone20 osteoblast Shn3 3'UTR firefly luciferase, 24 h | inhibition, % at 12.5 µM | 360,000 tested, 0.52% active;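 active means mean inhibition of at least 75% with every replicate also reaching 75%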
Large screens that a line does not name were inactive.

Cc1ccc(NC(=O)c2ccc(N/N=C/c3cccc(O)c3)c([N+](=O)[O-])c2)cc1	TRPM1 prom inh 78, Peg3 promoter 67
CNc1ccc(C(=O)OCC(=O)NC(=O)NC2CCCCC2)cc1[N+](=O)[O-]	none
CC(C)n1c(=O)c2ccccc2n1C(=O)c1ccccc1	none (no result: TRPM1 prom inh, EBV LMP1 NFkB)
O=C(c1ccco1)N1CCN(C(=O)c2[nH]c(C(F)(F)F)nc2-c2ccccc2)CC1	none (no result: TRPM1 prom inh, EBV LMP1 NFkB)
COc1ccc(Nc2cc3n(c(=O)n2)CCc2cc(OC)c(OC)cc2-3)cc1	none
O=C(NCCO)c1cc2c([nH]c3ccccc32)c(-c2ccccc2)n1	none
CC(C)(C)c1ccc2c(c1)C(=O)c1ccccc1C2=O	TROY signal inh 52.5
Cn1nnnc1Sc1ncnc2scc(-c3cccc(F)c3)c12	TRPM1 prom inh 78, Peg3 promoter 102, TWEAK-Fn14 inh 64
Cc1nn(C2CCS(=O)(=O)C2)c(Cl)c1/C=C/C(=O)OCC(=O)c1cc(C)n(-c2ccc(F)cc2)c1C (configuration not stated)	TWEAK-Fn14 inh 59
CC(Cl)=CCn1c(NCCc2ccccc2)nc2c1c(=O)n(C)c(=O)n2C	Shn3 inh set2 92 (no result: TRPM1 prom inh, EBV LMP1 NFkB)
COc1ccc(S(=O)(=O)N2CCCCC2)cc1NC(=O)c1ccc([N+](=O)[O-])o1	TRPM1 prom inh 85
CCCCCc1c(-c2ccccc2F)ncn1CCc1ccccc1OC	none (no result: TRPM1 prom inh, EBV LMP1 NFkB, Peg3 promoter, Shn3 inh set2)
CCOC(=O)C/C(C)=N\Nc1nc(-c2ccccc2)cs1	TWEAK-Fn14 inh 50.8
CCC(C)Sc1ccc(-c2nc3cnccn3c2NC2CCCCC2)cc1 (configuration not stated)	Peg3 promoter 91
CCN1CCN(c2ccc(S(=O)(=O)N3CCCCC3)cc2NC(=O)c2ccc(F)cc2)CC1	none
OC[C@@H]1[C@@H](c2ccc(Cl)cc2)C(c2ccc(F)cc2)=NN1c1ccccc1	Peg3 promoter 84.7
O=S(=O)(Cc1cc(Cl)nc(-c2ccncc2)n1)c1ccccc1	TROY signal inh 51
CCCCc1ccc(NC(=O)COc2ccc(C(=O)Nc3ccccc3OCC)cc2)cc1	none
COc1cc([N+](=O)[O-])cc(CN2CCCCC2)c1O	none
OCCN1CCN(CCCN2c3ccccc3Sc3ccc(C(F)(F)F)cc32)CC1	Peg3 promoter 61.0
COc1cccc(NC(=O)c2cc3ccccc3o/c2=N\O)c1	TWEAK-Fn14 inh 77.7
O=S(=O)(N/N=C/c1ccc(N2CCOCC2)cc1)c1ccc(Br)cc1	none (no result: Shn3 inh set2)
COc1ccc(C(=O)CC(Nc2ccc([N+](=O)[O-])cc2)c2ccc(Cl)cc2)cc1 (configuration not stated)	TWEAK-Fn14 inh 53
Cc1ccccc1N(CC(=O)NCc1ccco1)C(=O)CCC(=O)Nc1nccs1	TWEAK-Fn14 inh 81.5
O=C1C(=O)N(c2nccs2)C(c2ccccc2)/C1=C(\O)c1ccc2c(c1)OCCO2 (configuration not stated)	TRPM1 prom inh 67
COc1ccc(CN2[C@@H](CC(C)=O)c3ccc(/C=C/C(C)=O)cc3S2(=O)=O)cc1	Peg3 promoter 106
COC(=O)CCn1nnc(-c2cccs2)n1	none
Oc1ccc(C[C@H]2CNC(=S)N2C[C@H]2CCCN2C[C@H](Cc2ccccc2)N2C[C@H](Cc3ccc(O)cc3)N(CC3CCCCCC3)C2=S)cc1	Peg3 promoter 75.7 (no result: TRPM1 prom inh, EBV LMP1 NFkB)
COc1ccccc1-c1c(C)oc2c(CN3CCN(CCO)CC3)c(O)ccc2c1=O	TWEAK-Fn14 inh 86 (no result: TROY signal inh)
NS(=O)(=O)c1ccc(CCNc2ccn3nc(-c4cccc(C(F)(F)F)c4)cc3n2)cc1	TWEAK-Fn14 inh 80, TROY signal inh 66 (no result: TRPM1 prom inh, EBV LMP1 NFkB)
O=C(O)CCC(=O)NNC(=O)c1cccs1	none
Cn1cccc1Cc1nnc(SCC(=O)N2CCc3ccccc32)n1-c1ccc(F)cc1	TWEAK-Fn14 inh 57
Cc1nc2ccccn2c1C(=O)N=Nc1c(O)n(CCC(C)C)c2ccccc12	Peg3 promoter 107, TWEAK-Fn14 inh 69, Shn3 inh set2 86
CC(=O)c1cccc(CN2CCN(C(C)C)C(CCO)C2)c1 (configuration not stated)	none
CC(C)CC(N)c1csc(Nc2cc(Oc3ccccc3)ncn2)n1 (configuration not stated)	Peg3 promoter 63 (no result: TRPM1 prom inh, EBV LMP1 NFkB)
CN(c1ccccc1)S(=O)(=O)c1cccc(C(=O)OCC(=O)NCCCN2CCCC2=O)c1	none
COC(=O)c1ccccc1S(=O)(=O)N1CCC(NC(=O)C(Cc2cccc(OC)c2OC)NC(C)=O)CC1 (configuration not stated)	none
COc1ccc(C2c3c(ncn(Cc4ccco4)c3=N)Oc3ccc4ccccc4c32)cc1 (configuration not stated)	none
CC(C)(C)N1C(=O)c2ccc(C(=O)Nc3ccc(-c4nc5ccccc5[nH]4)cc3)cc2C1=O	Peg3 promoter 82.2
OCCN1CCOCCOc2ccccc2OCCOCC1	none

Bioassay records (PubChem BioAssay)
